# Source: PubChem BioAssay
# ST2 IL33 inh: inhibitors of human ST2 (IL1RL1) binding to IL-33, primary screen, biochemical, AlphaLISA; Interleukin-1 receptor-like 1 (Homo sapiens), Q01638; AlphaLISA ST2-Fc/biotin-IL-33 interaction, 1 h; inhibition, % for hits at 17 µM; 78,000 tested, 2.3% active; AID 1259354, 2018; in the data active means inhibition above about 30%
# Target sequence (Q01638 whole entry, looked up): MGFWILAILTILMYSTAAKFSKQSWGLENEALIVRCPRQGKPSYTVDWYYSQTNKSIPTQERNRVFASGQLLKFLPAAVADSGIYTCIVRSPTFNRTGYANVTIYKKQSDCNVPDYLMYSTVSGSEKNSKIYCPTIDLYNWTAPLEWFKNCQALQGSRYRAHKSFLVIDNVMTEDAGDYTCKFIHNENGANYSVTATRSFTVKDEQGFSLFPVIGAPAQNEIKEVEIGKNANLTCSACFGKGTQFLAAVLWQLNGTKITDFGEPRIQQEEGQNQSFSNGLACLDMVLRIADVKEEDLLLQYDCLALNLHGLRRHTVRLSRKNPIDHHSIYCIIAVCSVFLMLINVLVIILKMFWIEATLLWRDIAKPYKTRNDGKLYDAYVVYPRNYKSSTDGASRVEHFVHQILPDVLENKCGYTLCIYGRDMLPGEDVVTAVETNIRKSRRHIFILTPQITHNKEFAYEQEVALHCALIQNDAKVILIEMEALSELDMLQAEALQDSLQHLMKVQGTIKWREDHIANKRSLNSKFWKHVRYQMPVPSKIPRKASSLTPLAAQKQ
# * marks the source's active call; other numbers are inactive results; i = inactive. The entries come from a sample that favours hits as a whole.
SMILES,ST2 IL33 inh
Cc1ccccc1-n1c(O)c(C=Nc2ccccc2)c2ccccc2c1=O,47%*
Cc1ccc(N=Cc2cc(C)cc([N+](=O)[O-])c2O)c(Cl)c1,30%*
CC1=C(C(=O)OCc2ccccc2)C(c2ccccc2)n2ncnc2N1 (configuration not stated),i
CC(C)N1CCC(NCc2cccnc2N(C)Cc2ccccc2)CC1,i
Cc1ccc(CN2CCN(Cc3cccn3-c3cccnc3)CC2CCO)o1 (configuration not stated),i
CCOc1ccc(N(CC(=O)N2CCc3ccccc3C2)S(C)(=O)=O)cc1,i
O=C(Nc1ccccc1)C(=O)NC1CCCCCC1,i
O=C(NCc1ccccc1)c1ccc2nc3sc4c(c3c(=O)n2c1)CCCC4,i
Cc1c(Cl)c(C)c([N+](=O)[O-])c(O)c1C=Nc1ccc(C(=O)O)cc1,i
COc1ccc(NC(=O)CN2CCN(Cc3ccc4c(c3)OCO4)CC2)cc1,i
O=[N+]([O-])c1ccc(C2CNC(c3ccc4c(c3)OCO4)O2)cc1 (configuration not stated),i
CCN1C(=Nc2cccnc2)SCC1(O)c1ccccc1 (configuration not stated),33%*
Cc1ccc(-n2c(SCC(=O)Nc3ccccc3F)nc3c(c2=O)SCC3)cc1,32%*
CC(=O)NCCCc1nc2ccccc2n1C,i
CCC(C(=O)N1CCC(c2[nH]ncc2-c2ccccc2)CC1)n1cccn1 (configuration not stated),i
CC(C)NC(=O)c1cccn1-c1nnc(N2CCCCC2)s1,i
C=CCOc1ccc(/C=C2/C(=O)N(c3ccc(Cl)c(Cl)c3)N=C2C)cc1OC,i
COc1ccc(/C=C/C(=O)Nc2ncc(S(=O)(=O)c3ccc([N+](=O)[O-])cc3)s2)cc1OC,i
CC(O)c1cccc(-c2cc(NC3CCNCC3)nc3[nH]ccc23)n1 (configuration not stated),46%*
Cc1nn2cc(Cn3ccnc3-c3nc[nH]c3C)nc2s1,i
CCCC(=O)Oc1ccc2c(=O)c(Oc3ccccc3Br)coc2c1,i
Cc1ccc(NC(=O)c2cc3c(C)nn(-c4ccccc4)c3s2)cc1[N+](=O)[O-],36%*
COc1cc(O)c2c(=O)c(OC)c(-c3cc(O)c(OC)c(OC)c3)oc2c1,94%*
CC(C)NC(=O)CSc1nc(-c2cccc(Cl)c2)nc2cc(=O)[nH]n12,96%*
O=C(NC1CCCC1)c1cc(-c2ccc3c(c2)OCO3)on1,i
SMILES,ST2 IL33 inh
CCCCc1ncc(CN2CCc3[nH]cnc3C2c2cccc(O)c2)[nH]1 (configuration not stated),37%*
FC(F)(F)c1ccc2nnc(-c3ccc(Cl)cc3Cl)n2c1,i
CCOCC(=O)Nc1c(C(=O)Nc2ccccc2F)oc2ccccc12,i
O=C(Nc1ccc(N2CCCC2)cc1)c1cc(Br)ccc1Cl,34%*
COc1ccc(S(=O)(=O)NN)cc1,i
Cc1ccc(OCC(=O)Nc2cccc(C(F)(F)F)c2)c(Br)c1,i
O=C(CN1CCC(c2ccccc2)CC1)NC1CCCN(c2ncccn2)C1 (configuration not stated),i
Cc1ccc(NC(=O)c2ccc(NS(=O)(=O)c3c(C)n[nH]c3C)cc2)cc1,i
COc1ccccc1NC(=O)Cn1c(-c2nonc2N)nc2ccccc21,i
O=C(N[C@H]1CN[C@H](C(=O)N2CC=C(c3ccccc3)CC2)C1)c1ccco1,i
Fc1ccccc1CN1CCN(c2ccccn2)CC1,i
COCCNC(=S)N[C@H]1C[C@H]2C(=O)NC[C@@H](CCC(=O)N3CCOCC3)N2C1,i
COc1cc(/C=C/c2ccc3cccc(O)c3n2)cc(Cl)c1OC,34%*
COc1ccc(OC)c(-c2cc(C(=O)NC3CCCC3)no2)c1,i
CCOc1ccc(C(=O)Nc2nc3ccc4sc(C)nc4c3s2)cc1,i
COc1cc(NC(=O)c2ccc(Cl)cc2Cl)c(OC)cc1Cl,i
Cc1nc(N(CCC(=O)O)CCC(=O)O)sc1C(C)(C)C,i
CC(C)C1CN(C(=O)c2cc(=O)c3ccccc3[nH]2)CCC(=O)N1CC1CC1 (configuration not stated),i
O=C(NC1CCCc2c1cnn2-c1ccccn1)c1csc2c1CCCC2 (configuration not stated),i
CCOc1ccccc1Nc1cc(C)nc2ccc(OC)cc12,i
Cc1[nH]c2ccc(Cl)cc2c(=O)c1CN1CCOCC1,i
Cc1ccc(Cl)cc1NC(=O)c1cc2c(=O)n3cccc(C)c3nc2s1,i
Cc1ccccc1NC(=O)c1cccc(N=Cc2ccc(O)c(O)c2)c1,i
O=C1N/C(=C\c2ccc(Br)s2)C(=O)N1Cc1ccc(Cl)cc1,i
Cc1c(F)cccc1NC(=O)c1ccc(Cl)cc1,i
SMILES,ST2 IL33 inh
COCCCN1C(=O)CC(CC(=O)N2CCCC(c3ccccc3C)C2)(c2ccccc2Cl)C1=O (configuration not stated),i
Cc1ccccc1-n1ncc(C(C)NC(=O)c2cc(F)ccc2F)c1C (configuration not stated),i
CC1=CCC2COC(c3ccccc3)C1C2 (configuration not stated),i
CC(C)(C)c1ccc(OCCCCN2CCOCC2)cc1,i
CCOC(=O)c1cc2c(ccc3oc4c(c32)CCCC4)oc1=O,i
COc1cc(Cl)c(C2Oc3nc(SC)nnc3-c3ccccc3N2C(C)=O)cc1OC (configuration not stated),i
Cc1cc[n+](C2C(c3ccc(Br)cc3)C(C#N)=C([S-])NC2(O)C2CC2)cc1 (configuration not stated),55%*
O=C(O)C1CCCN1C(=O)C12CC3CCC(CC(C3)C1)C2 (configuration not stated),i
Cc1c(NC(=O)CN2C(=O)c3cccc([N+](=O)[O-])c3C2=O)c(=O)n(-c2ccccc2)n1C,i
N#Cc1c(NC(=O)c2cc(-c3ccc4c(c3)OCO4)on2)sc2c1CCC2,i
Cc1ccc(C)c(NS(=O)(=O)c2ccc(NC(=O)c3ccccc3C)cc2)c1,i
CC(=O)Oc1ccc(C2C(C(=O)OCc3ccccc3)=C(C)N=C3SCCC(=O)N32)cc1 (configuration not stated),i
COCCNC(=O)CSc1nc(-c2cccc(Cl)c2)nc2cc(=O)[nH]n12,i
Cc1ccc(NC(=O)N2Cc3[nH]cnc3C[C@H]2c2nc(-c3cccc(C)c3)no2)cc1,i
COc1ccc(/C=C2/SC(=Nc3ccc(S(N)(=O)=O)cc3)NC2=O)cc1,37%*
c1ccc2c3c([nH]c2c1)CN(Cc1ccc2c(c1)OCO2)CC3,i
O=C(c1ccc(C2SCC(=O)N2CCc2ccccc2)cc1)N1CCOCC1 (configuration not stated),i
CCOc1ccc(C=C2C(=O)OC3(CCCCC3)OC2=O)cc1OC,i
O=C(c1cnn2cc(CCO)cnc12)N1CCCC(Nc2cccc(F)c2)C1 (configuration not stated),i
Nc1ccc(C(=O)N2CC[C@@H](c3ccc4c(c3)OCO4)[C@H](O)C2)cn1,i
COc1ccc(NC(=O)c2ccc(-c3ccccc3)cc2)c([N+](=O)[O-])c1,i
C/C(=C\c1ccc(-c2ccc(Cl)c(C(=O)O)c2)o1)[N+](=O)[O-],32%*
O=C1OC(c2ccc(Br)cc2)=N/C1=C\c1ccccc1,i
CCCc1nc2nc[nH]n2c(=O)c1NC(=O)NCC1CCC(C(=O)OCC)CC1 (configuration not stated),i
